Reference: PubChem BioAssay (NCATS)
Results filed as inconclusive are left out. Activity calls are given as the source filed them. The call rests on the fitted dose curve; in most records, active means well fitted cell-killing curve with a large enough effect; inconclusive means small, poorly fitted or top-dose-only effect, or effect the other way; inactive means no such curve, though single readings can be large or run the other way.

Assay: Quantitative High-Throughput drug screen in 47 multiple myeloma cell lines against the NCATS MIPE library collection: MOLP8_DSMZ cell viability assay (AID 1918977); further: nearly all actives have a fitted effect of over 45% in size
Settings: MOLP8 myeloma viability, CellTiter-Glo ATP luminescence, 48 h; series mostly up to 45.8 µM
Excerpt: PI: Beverly A. Mock Ph.D.
Laboratory of Cancer Biology and Genetics,
Center for Cancer Research, National Cancer Institute,
National Institute of Health, Bethesda, Maryland
Drug resistance and disease progression are common in multiple myeloma (MM) patients, underscoring the need for new therapeutic combinations. […] We hypothesized that effective combinations would reduce MYC expression and enhance p16 activity. […] These preclinical data identify potentially useful drug combinations for evaluation in drug-resistant MM and reveal potential mechanisms of combined drug sensitivity.
Described herein is the primary MIPE qHTS used to cherrypick compounds. Validated compounds were then further tested for potential synergistic activiy.
[1] Peat TJ, Gaikwad SM, Dubois W, Gyabaah-Kessie N, Zhang S, Gorjifard S, Phyo Z, Andres M, Hughitt VK, Simpson RM, Miller MA, Girvin AT, Taylor A, Williams D, D'Antonio N, Zhang Y, Rajagopalan A, Flietner E, Wilson K, Zhang X, Shinn P, Klumpp-Thomas C, McKnight C, Itkin Z, Chen L, Kazandijian D, Zhang J, Michalowski AM, Simmons JK, Keats J, Thomas CJ, Mock BA. Drug combinations identified by high-throughput screening promote cell cycle transition and upregulate Smad pathways in myeloma. Cancer Lett. 2023 Aug 1;568:216284. doi: 10.1016/j.canlet.2023.216284. Epub 2023 Jun 24. PMID: 37356470; PMCID: PMC10408729.
SEQUENCE No. (e.g., 1, 2, 3, etc.); […] (e.g., Cells, Incubation, Reagent, etc.); VALUE and DESCRIPTION.
1; Cells; 5 uL; white, solid bottom 1536-well Greiner assay plate.
2; Compounds; 23 nL; Kalypsis pin tool (Wako USA) equipped with a 1536-well pin head to transfer to the assay plates.
3; Incubation; 48 hours; 37C incubation.
4; Reagent;5uL; CellTiter Glo (Promega).
5; Detector; 425V; Luminescence; Viewlux PerkinElmer.
NOTES (numbers refer to Sequence numbers above)
1. The cell-based screening methods employed in this study were like those previously published. Briefly, the corresponding myeloma cell lines were screened in 1,536-well plates with 500 cells, 5-uL per well for inhibition of cell viability (assessed by measuring ATP levels with CellTiterGlo).
2. NCATS MIPE 4.0 library of approved and investigational drugs were added using the Kalypsis pin tool. Wells treated with DMSO only for 100% viability and media only for 0% viability were used as controls.
3. The assay plates were covered and incubated for 48 hours in a 37C, 5% CO2 incubator with controlled humidity.
4. After 48 hours, CellTilter-GloTM luminescent substrate mix (Promega) reagent was added to the assay plate and plates we incubated for 5 min at room temperature.
5. Signal was measured as median relative luminescence units on a ViewLux (PerkinElmer) multiplate reader.
[1] Heske CM, Davis MI, Baumgart JT, Wilson K, Gormally MV, Chen L, Zhang X, Ceribelli M, Duveau DY, Guha R, Ferrer M, Arnaldez FI, Ji J, Tran HL, Zhang Y, Mendoza A, Helman LJ, Thomas CJ. Matrix Screen Identifies Synergistic Combination of PARP Inhibitors and Nicotinamide Phosphoribosyltransferase (NAMPT) Inhibitors in Ewing Sarcoma. Clin Cancer Res. 2017 Dec 1;23(23):7301-7311. doi: 10.1158/1078-0432.CCR-17-1121. Epub 2017 Sep 12. PMID: 28899971; PMCID: PMC6636827.
Potency means the concentration at half of the fitted maximal effect.

| SMILES | Potency |
| --- | --- |
| Cn1c(N2CCCCS2(=O)=O)nc(C(=O)NCc2ccc(F)cc2)c(O)c1=O | inactive |
| O=c1[nH]cnc2c1ncn2[C@H]1CC[C@@H](CO)O1 | inactive |
| O=C(O)C(O)Cc1ccc(O)c(O)c1 (stereo not given) | 20.9 µM (active) |
| COc1cc2nc(-c3ccc(N4CCN(C)CC4)cc3)nc(NCCN3CCOCC3)c2cc1OC | 0.0418 µM (active) |
| CC(C(=O)O)c1ccc(-c2ccccc2)c(F)c1 (stereo not given) | inactive |
| O=C(NCc1ccccc1)c1csc(Nc2ccncn2)n1 | 18.7 µM (active) |
| O=C(Nc1ccccc1-c1cn2c(CN3CCNCC3)csc2n1)c1cnc2ccccc2n1 | 9.35 µM (active) |
| COc1cc(Nc2ncc(F)c(Nc3ccc4c(n3)NC(=O)C(C)(C)O4)n2)cc(OC)c1OC | 7.43 µM (active) |
| Cc1ccc(Nc2cc(-c3cccc(N4C(=O)c5ccccc5C4=O)c3)ncn2)cc1NS(C)(=O)=O | 20.9 µM (active) |
| Oc1ccc(C2=Cc3ccc(O)cc3OC2)cc1 | 2.35 µM (active) |
| O=C(O)c1ccc(-c2c[nH]c3ncc(-c4ccccc4)cc23)cc1C1CCCC1 | inactive |
| CN(C)Cc1ccc(-c2nc3cccc4c3n2CCNC4=O)cc1 | 13.2 µM (active) |
| COC[C@@H](c1ccc(C(F)(F)F)cc1)N1CCN(C2(C)CCN(C(=O)c3c(C)ncnc3C)CC2)C[C@H]1C | inactive |
| Clc1cc(Cl)cc(CNc2ncncc2-c2ccc3c(c2)OCO3)c1 | inactive |
| CC(=O)Nc1ccc([C@H](C)C(=O)Nc2ncc(C(C)C)s2)cc1 | 3.32 µM (active) |
| C[C@]12CC[C@@H]3c4ccc(O)cc4C[C@@H](CCCCCCCCCS(=O)CCCC(F)(F)C(F)(F)F)[C@H]3[C@H]1CC[C@H]2O (stereo not given in full) | inactive |
| CC(C)(C)NC(=O)Nc1cccc(Nc2ncc(F)c(NC(C)(C)CO)n2)c1 | inactive |
| CC=CCC=CCCC(=O)[C@H]1O[C@@H]1C(N)=O | 14.8 µM (active) |
| O=C(NOCC(O)CO)c1cc(Br)c(F)c(F)c1Nc1ccc(I)cc1F (stereo not given) | inactive |
| Cc1nc(N)sc1-c1ccnc(Nc2ccc(N3CCOCC3)cc2)n1 | 7.43 µM (active) |

| SMILES | Potency |
| --- | --- |
| COc1cc2ncnc(Nc3ccc(F)c(Cl)c3)c2cc1OCCCN1CCOCC1 | 48.1 µM (active) |
| O=C(O)c1ccccc1C(=O)Nc1ccc(-c2ccccc2)cc1 | inactive |
| CCCCCNC(=O)N1CCC(CN(Cc2ccc(Cl)cc2)Cc2ccc([N+](=O)[O-])s2)C1 (stereo not given) | 18.7 µM (active) |
| C[C@@H]1CCN(C(=O)CC#N)C[C@H]1N(C)c1ncnc2[nH]ccc12 | inactive |
| Nc1ncnc2c1nc(Cl)n2[C@@H]1O[C@H](CO)[C@@H](O)[C@@H]1O | 7.43 µM (active) |
| CCN(CC)CCOc1ccc(C(=C(Cl)c2ccccc2)c2ccccc2)cc1 | inactive |
| COc1cc2c(cc1OC)CN(CCc1ccc(NC(=O)c3cc(OC)c(OC)cc3NC(=O)c3cnc4ccccc4c3)cc1)CC2 | inactive |
| Clc1ccc(COC(Cn2ccnc2)c2ccc(Cl)cc2Cl)cc1 (stereo not given) | inactive |
| CCOC(=O)O[C@]1(C(=O)OCCl)CC[C@@H]2[C@H]3CCC4=CC(=O)C=C[C@]4(C)[C@@H]3[C@@H](O)C[C@@]21C | inactive |
| O=C1c2c(O)cc(O)cc2O[C@H](c2cc(O)c(O)c(O)c2)[C@H]1O | 18.7 µM (active) |
| CN1C[C@H]2c3ccccc3Oc3ccc(Cl)cc3[C@@H]2C1 | inactive |
| C=C1C(=O)[C@@]23C(CC[C@@H]1[C@H]2O)[C@@]12CO[C@]3(O)[C@@H](O)[C@@H]1C(C)(C)CC[C@@H]2O (stereo not given in full) | 2.35 µM (active) |
| COC(=O)C1=CO[C@@H](O)[C@@H]2C(CO)=CC[C@@H]12 | 23.5 µM (active) |
| OC[C@H]1O[C@@H](Oc2cc(O)cc(C=Cc3ccc(O)cc3)c2)[C@H](O)[C@@H](O)[C@H]1O | inactive |
| Cc1c(O)cccc1C(=O)N[C@@H](CSc1ccccc1)[C@H](O)CN1C[C@H]2CCCC[C@@H]2C[C@@H]1C(=O)NC(C)(C)C | 16.6 µM (active) |
| Cc1[nH]c(C=C2C(=O)Nc3ccc(S(=O)(=O)Cc4c(Cl)cccc4Cl)cc32)c(C)c1C(=O)N1CCC[C@H]1CN1CCCC1 | 16.6 µM (active) |
| C=C1C(=O)OC2C=C(C)CCC=C(C)CCC12 (stereo not given) | 16.6 µM (active) |
| CCC(=O)NC[C@H](Cc1ccc(OCCc2nc(-c3ccccc3)oc2C)cc1)NC(C)=CC(=O)c1ccc(C(F)(F)F)cc1 | 23.5 µM (active) |
| CCOC(=O)C1=C(N)Oc2ccc(Br)cc2C1C(C#N)C(=O)OCC (stereo not given) | 18.7 µM (active) |
| NS(=O)(=O)c1cccc2c1C(=O)c1cccc(O)c1C2=O | 0.296 µM (active) |
